KDM4E inh = qHTS Assay for Inhibitors of Human Jumonji Domain Containing 2E (JMJD2E) | hit rate 1.6% among 230,000 | JMJD2E catalytic domain, FDH-coupled NADH fluorescence (FDH is formaldehyde dehydrogenase) | Potency, µM (top dose mostly 57.1 µM), for the others: top-dose activity change, negative = inhibition, actives largely listed as inhibitors; active = well fitted inhibition curve with a large enough effect, not every such curve was filed as active; inconclusive = small, poorly fitted or top-dose-only effect, or another doubt; inactive = no such curve, though single readings can be large or run the other way;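 note: potency is the fitted concentration of half-maximal effect; 0% = wells with enzyme and -100% = buffer wells without enzyme; nearly all actives have a fitted effect of over 50% in size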
Target sequence (B2RXH2 1-337 limits assumed): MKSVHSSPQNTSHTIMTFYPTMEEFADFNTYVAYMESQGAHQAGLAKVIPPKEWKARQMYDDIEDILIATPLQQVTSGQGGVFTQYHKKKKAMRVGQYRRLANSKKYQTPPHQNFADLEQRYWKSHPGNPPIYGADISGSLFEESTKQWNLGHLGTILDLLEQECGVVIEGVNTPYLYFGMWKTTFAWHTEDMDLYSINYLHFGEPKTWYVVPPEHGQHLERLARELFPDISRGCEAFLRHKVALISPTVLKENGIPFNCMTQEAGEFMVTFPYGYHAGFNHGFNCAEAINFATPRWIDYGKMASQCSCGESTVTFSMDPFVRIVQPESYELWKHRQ
Coupling enz = qHTS Assay for Inhibitors of Fructose-1,6-bisphosphate Aldolase from Giardia Lamblia: Coupling assay counterscreen | coupling enzyme system counterscreen, AmpLite Red fluorescence | activity change, negative = inhibition, % at 58.2 µM, hits read low | hit rate 0.67% among 290,000 | AID 2472, 2010; in the data active = activity change below about -30%
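Counterscreen of the coupled detection system alone, without aldolase: glyceraldehyde-3-phosphate coupling enzymes plus AmpLite Red readout. Compounds at 57.5 uM final, 10 min RT preincubation, 20 min RT reaction, fluorescence 525/598 nm.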
Tau fibril ThT = qHTS for Inhibitors of Tau Fibril Formation, Thioflavin T Binding | Microtubule-associated protein tau (Homo sapiens), P10636 | recombinant tau K18 P301L, heparin-induced fibrillization, ThT fluorescence | Potency, µM (titrated, usually from 57.4 µM), for inactives: at the highest dose activity, negative = inhibition, usual class: inhibitors | hit rate 2.1% among 270,000 | AID 1460, 2008; note: potency is the fitted concentration of half-maximal effect; nearly all actives have a fitted effect of over 55% in size
Target sequence (P10636 561-689 P618L limits assumed): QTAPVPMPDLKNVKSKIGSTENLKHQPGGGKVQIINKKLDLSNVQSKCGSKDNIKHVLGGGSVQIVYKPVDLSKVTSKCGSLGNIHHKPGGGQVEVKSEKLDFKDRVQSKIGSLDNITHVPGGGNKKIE
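ThT emission at 510 nm, taken 1 hr after adding 30 uM dye, quantifies aggregates formed when 20 uM heparin acts on human tau K18 P301L for 6 hr at 37 C.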
Tau FP inhib = qHTS for Inhibitors of Tau Fibril Formation, Fluorescence Polarization | Microtubule-associated protein tau (Homo sapiens), P10636 | K18 P301L tau heparin fibrillization, Alexa594 FP, 6 h | Potency, µM (doses to about 57.7 µM), inactives show top-dose activity, negative = inhibition, actives largely listed as inhibitors | hit rate 0.39% among 280,000 | AID 1468, 2008; note: potency is the fitted concentration of half-maximal effect; nearly all actives have a fitted effect of over 55% in size
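Steps: dispense K18 P301L tau (15 uM plus 0.24 uM Alexa 594 tracer, final) in pH 7 sodium acetate; add compound; add heparin (20 uM final); incubate 6 hr, 37 C; add ThT (30 uM final); after 1 hr ambient, read FP.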
Tau fluor cs = Counterscreen qHTS for Inhibitors of Tau Fibril Formation, Fluorescence Polarization; hit rate 0.93% among 280,000; tau K18 P301L Alexa594 fluorescence, heparin fibrillization; Potency, µM (highest dose often 57.7 µM), for the others: at the top dose activity change, negative = decrease; note: potency is the fitted concentration of half-maximal effect; nearly all actives have a fitted effect of over 55% in size
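Human tau K18 P301L (15 uM unlabeled, 0.24 uM Alexa 594-labeled) in 100 mM sodium acetate pH 7 with 20 uM heparin, 6 hr at 37 C. ThT 30 uM added, 1 hr ambient; Alexa 594 FP and total fluorescence read at 555/632 nm.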
Sfp inh = qHTS Assay for Inhibitors of Bacillus subtilis Sfp phosphopantetheinyl transferase (PPTase); Biochemical Sfp PPTase activity, qHTS; Potency, µM, inactives show largest response in the series, negative = inhibition, usual class: inhibitors; hit rate 3.5% among 310,000;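 note: the enzyme is Sfp with the accession as filed and its product quenches rhodamine fluorescence; potency is the fitted concentration of half-maximal effect; 0% = enzyme reaction without inhibitor and -100% = no enzyme wells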
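Buffer: 50 mM Hepes-Na pH 7.6, 10 mM MgCl2, 0.01% Nonidet P-40, 0.01% BSA. Enzyme 15 nM, pre-exposed to compound 15 min; substrates then added and fluorescence change tracked over 30 min.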
Starred values were filed as active, the others as inactive; ? = inconclusive; · = no result given; [ ] = another dose, or the depositor's remark. Most compounds without a hit are left out; they make up all but 5.3% or so of the library. Unless noted, calls come from the whole dose curve; as a rule, active = well fitted curve in the direction sought with a large enough effect; inconclusive = small, poorly fitted or top-dose-only effect, or another doubt; inactive = no such curve, though single readings can be large; an effect the other way counts as inactive or inconclusive. Unless noted, % is set by controls: 0 for no effect and ±100 for the full control effect.

SMILES	KDM4E inh	Coupling enz	Tau fibril ThT	Tau FP inhib	Tau fluor cs	Sfp inh
CN(C)c1ccc(-c2nccc(NCc3cccs3)n2)cc1	·	-0.2	·	·	·	?
Cc1cc(NCCCCO)n2c(nc3ccccc32)c1C#N	?	-0.1	-9.8%	-12.0%	-18.7%	-10.6%
Cc1cccc2cc(CN(CC3CCCO3)C(=S)NCc3ccco3)c(=O)[nH]c12 (centres undefined)	-0.6%	-1.7	-7.1%	-13.4%	-11.7%	50.1µM*
CCCCOC(=O)c1cccc(NC(=O)/C=C/c2ccccc2Cl)c1	·	·	6.9%	10µM*	?	·
COc1ccccc1C(=O)N1CCN(C2CCN(Cc3ccccc3)CC2)CC1	?	2.3	0.3%	-6.3%	2.6%	-18.0%
Fc1ccc(N=C2NN=C(c3cc(F)ccc3F)CS2)cc1	?	-0.4	12.6µM*	?	?	-8.8%
COc1ccc(NC(=O)CC2Nc3cc(C)c(C)cc3NC2=O)c([N+](=O)[O-])c1 (centres undefined)	2.6%	4.1	11.2µM*	?	?	-9.8%
Cc1oc2ccc(O)c(CN3CCOCC3)c2c1C(=O)c1ccc(Cl)cc1	1.2%	-40.3*	-5.7%	3.6%	-2.9%	17.4%
CCOC(=O)c1ccc(NC(=O)CSc2c(C(C)C)cnc3c2c(=O)n(C)c(=O)n3C)cc1	·	·	-10.5%	-9.0%	-23.3%	·
C1=C(CCNc2ncnc3c2[nH]c2ccccc23)CCCC1	?	0.5	?	-4.6%	15.8µM*[quencher]	56.2µM*
CCN1C(=O)[C@H]2[C@H]3[C@H](O)[C@H](O)C/C(=N/OC[C@@H]4O[C@H](c5ccccc5)C=C[C@@H]4Oc4ccc(OC)cc4)[C@@H]3CC[C@@H]2C1=O	·	-2.1	-10.4%[11.5 µM]	3.1%[11.6 µM]	-8.1%[11.6 µM]	-7.6%
O=C(c1ccco1)N1CCC2(CC1)CN(c1ccccn1)C2	·	-5.1	·	·	·	0.2%
O=C1c2ccccc2C(=O)N1/N=C/c1ccc(O)c(O)c1	15.8µM*	0.7	?	-0.3%	-11.1%	-29.9%
CCOC(=O)CC(NS(=O)(=O)c1ccc2[nH]c3c(c2c1)CCCC3)c1ccccc1Cl (centres undefined)	·	·	-10.6%	19.6%	?	·
Cc1cc(/C=N/n2c(COc3ccccc3)nc3ccccc3c2=O)c(O)c([N+](=O)[O-])c1	?	0.2	11.2µM*	13.8%	?	-0.6%
CCN1C(=S)SC(=O)C1=C1C=C(C)N(Cc2ccco2)C(C)=C1	-27.9%	-13.9	?	4.6%	?	14.1µM*
CCOC(=O)C(C)Sc1nc2c(c(=O)[nH]c(=O)n2C)n1C/C=C(/C)Cl (centres undefined)	-7.1%	-0.6	-2.5%	-2.4%	7.5%	22.4µM*
Cc1ccc(CCC(=O)Nc2nccs2)o1	-0.1%	-2.0	-8.8%	7.3%	-12.4%	79.4µM*
O=[N+]([O-])c1ccc(N/N=C/c2cn(-c3ccccc3)nc2-c2ccccc2)cc1	9.6%	0.8	7.94µM*	7.1%	7.94µM*[quencher]	15.2%
